Marburg entry inh: inhibitors of Marburg virus binding or cell entry. Marburg virus pseudotyped entry inhibition, cell reporter. Potency, µM (titrated, usually from 37.8 µM), for inactives: top-dose activity change, negative = inhibition, usual class: inhibitors. 300,000 compounds, 1.8% hits. AID 540276; calls by dose curve; tested in HEK293 cells; note: potency is the fitted concentration of half-maximal effect
HCMV antiviral: blocks human cytomegalovirus replication; HFF cells, HCMV-luciferase reporter, 72 h; hits give low values; activity change, negative = inhibition, % at 57.5 µM; 410,000 compounds, 4.5% hits; in the data active = activity change below about -60%; inconclusive = no clear call, values can overlap the other calls; inactive = above about -39%
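HFF cells seeded 16 h at 37C, treated with compounds, infected with luciferase-reporter HCMV at MOI 1 PFU/cell; luciferase read at 72 h post infection, normalized to buffer-only and Salinomycin controls.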
Lassa entry inh: blocks Lassa virus binding to or entry into cells. Lassa virus pseudotype entry inhibition, cell reporter. Potency, µM (doses to about 37.9 µM), without a hit: at the top dose activity change, negative = inhibition, most hits filed as inhibitors. 300,000 compounds, 1.2% hits. AID 540256; calls by dose curve; tested in HEK293 cells; note: potency is the fitted concentration of half-maximal effect; nearly all actives have a fitted effect of over 50% in size
Vaccinia mCherry: inhibitors of vaccinia virus infection (mCherry reporter signal); Vaccinia virus mCherry reporter infection, fluorescence; Potency, µM (highest dose often 36.5 µM), for inactives: at the highest dose activity change, negative = inhibition, hits mostly inhibitors; 310,000 compounds, 0.63% hits; calls by dose curve; tested in A549 cells; note: potency is the fitted concentration of half-maximal effect; nearly all actives have a fitted effect of over 35% in size
FMDV antiviral: blocks foot and mouth disease virus; 410,000 compounds, 1.2% hits; Potency, µM (doses to about 57.9 µM), inactives show top-dose activity change, negative = inhibition, hits mostly inhibitors; FMDV antiviral cell-based qHTS; calls by dose curve; tested in HEK293T cells; note: read-out not given here; potency is the fitted concentration of half-maximal effect; nearly all actives have a fitted effect of over 45% in size
Vaccinia Venus: inhibitors of vaccinia virus (Venus reporter); AID 720580; Vaccinia virus Venus reporter expression, fluorescence; Potency, µM (titrated, usually from 36.5 µM), for the others: at the top dose activity change, negative = inhibition, actives largely listed as inhibitors; 330,000 compounds, 0.46% hits; calls by dose curve; tested in A549 cells; note: potency is the fitted concentration of half-maximal effect; nearly all actives have a fitted effect of over 30% in size
* marks the source's active call; other numbers are inactive results; i = inactive; ? = inconclusive; nt = not tested or not shown; + = active, no number; [ ] = dose if it differs, or a comment. Sampled rows, rich in hits. Any-hit rate of the full collection: about 6.5%. % is set by controls: 0 for no effect and ±100 for the full control effect.

SMILES	Marburg entry inh	HCMV antiviral	Lassa entry inh	Vaccinia mCherry	FMDV antiviral	Vaccinia Venus
CCOc1ccc(S(=O)(=O)NCc2cccn2Cc2cccc(C)c2)cc1	nt	5	0%[46.1 µM]	-16%	21%	-6%
COc1ccccc1CN1CCN(Cc2ccc(Cl)cc2)CC1	11µM*	?	1%[46.1 µM]	i	-26%	-8%
CCC(C)NC(=O)COC(=O)c1csc2c1CCCC2 (configuration not stated)	nt	-12	nt	-12%	3.5µM*	-9%
CC1CCCc2cc(OS(=O)(=O)C(F)(F)F)ccc2OC(=O)CC1 (configuration not stated)	nt	-5	nt	nt	nt	nt
Cc1cc(Cl)c(OCCOCCN2CCCC(C)C2)c(Br)c1 (configuration not stated)	?	41	13µM*	-16%	-16%	-18%
CC1=CN2C(=N)/C(=C/c3ccc(C)o3)C(=O)N=C2S1	9%	68	1.3µM*	-12%	?	-12%
Cc1c(Cl)cccc1NC(=S)N1CCCN(Cc2ccccc2F)C1	10µM*	-9	?	?	1%	-22%
CC1(C)OC(=O)C2=C(CC(CCc3ccccc3)OC2CCc2ccccc2)O1 (configuration not stated)	nt	32	nt	nt	nt	nt
CCOC(=O)[C@]12Cc3cc(Cl)ccc3[C@H]1N(C1CCCCC1)C(=O)c1cc(OC)ccc12	nt	-104*	nt	?	2.2µM*	3.5µM*
CCCCC1(CO)C(=O)N(c2ccccc2)N(c2ccccc2)C1=O	?	-11	-21%[46.1 µM]	i	-19%	-10%
Nc1cc2c(cc1Cl)-c1ccc([N+](=O)[O-])cc1C2=NO	?	?	1%	i	-6%	17%
O=C1C(Cl)=C(NCCc2ccccc2)C(=O)c2ccccc21	?	-64*	?	-23%	-17%	25%
Cn1c(SCc2ccc(F)cc2)nnc1-c1cnccn1	nt	-33	nt	nt	31%	nt
Cc1ccc(-c2ccc(=O)n(CC(=O)NC(C)c3ccccc3)n2)cc1 (configuration not stated)	nt	-9	?	-3%	-20%	14%
[O-][n+]1c2c(c3c4non(O)c4ccc31)CCCC2	3%	-97*	-4%	-4%	nt	-2%
CCC(=O)Oc1ccc(C(=O)Nc2ccc3c(c2)OCO3)cc1	?	-103*	?	-3%	-1%	4%
CCOc1ccc(-n2c(=O)c3sccc3n(CC(=O)Nc3cccc(OC)c3)c2=O)cc1	nt	+	nt	nt	-3%	nt
CCCN1C/C(=C/c2cccc([N+](=O)[O-])c2)C(=O)/C(=C/c2cccc([N+](=O)[O-])c2)C1	?	-105*	2µM*	-4%	2.5µM*	-14%
CC(=O)Nc1cccc(NC(=O)CSc2nc(=O)n(Cc3ccncc3)c3c2CCC3)c1	11%	-26	3%	-6%	5%	-5%
Cc1ccc(-c2cn3nc(C)c(C)nc3n2)cc1	0.28µM*	-24	?	i	-79%	-5%
CCOC(=O)Nc1ccc(S(=O)(=O)NCc2ccccc2)cc1	-17%	-62*	?	?	nt	-19%
Cc1ccc2nc(NC3=NC4(CCCC4)C4=C(CCCC4=O)N3)oc2c1	nt	-4	nt	nt	40µM*	nt
Cc1ccc(C(=O)NC2=NCCS2)cc1	-1%	94	nt	nt	nt	nt
CCN(CC)CCOC(c1ccccc1)c1ccc(C)cc1 (configuration not stated)	8.9µM*	-20	?	i	-24%	-13%
COc1cccc(/C=C/C(=O)OCC(=O)c2ccc(S(=O)(=O)N3CCCCC3)cc2)c1OC	nt	-24	nt	nt	-19%	nt
SMILES	Marburg entry inh	HCMV antiviral	Lassa entry inh	Vaccinia mCherry	FMDV antiviral	Vaccinia Venus
Cc1ccc(NC(=O)CN2C(=O)S/C(=C\c3cc(C)n(C)c3C)C2=O)cc1	2%	-18	8%	i	nt	3%
Nc1ccccc1-c1ccc([N+](=O)[O-])cc1	5.6µM*	-25	?	?	-5%	-20%
CCOc1cccc2sc(N3CCN(C(=O)C(C)(C)C)CC3)nc12	nt	61	?	i	4%	-8%
CC1(C)CC(=O)C2=C(C1)NC(SCC(=O)Nc1ccccc1)=C(C#N)C2c1ccco1 (configuration not stated)	14µM*	?	?	-13%	-1%	-11%
COC(=O)[C@@H]1[C@@H](C(=O)OC)C2(c3ccccc3-c3ccccc32)N(c2ccc(Cl)cc2)N1C#N	10µM*	-82*	?	?	3.5µM*	?
CCCC[C@@H]1C[C@H]1C(=O)Nc1ccc(OC)c(OC)c1	1%	nt	nt	nt	nt	nt
CCc1ccccc1NC(=O)N1CCc2c([nH]c3ccccc23)C1c1ccc(C)cc1 (configuration not stated)	?	?	?	-9%	-10%	-14%
Cc1ccc(C(=O)N2CCN3C(=O)c4ccccc4C23c2ccc(Cl)cc2)cc1 (configuration not stated)	?	-71*	?	nt	-12%	?
COC(=O)c1ccc2nc(NC(=O)C3CCCCC3)sc2c1	?	137	14%	nt	-3%	nt
COc1ccc(/C=N\n2nnc3ccccc32)cc1	2µM*	-3	1.4µM*	-11%	-85%	-6%
CC(=O)Nc1ccc(CCNC(=O)c2ccc3ccccc3c2O)cc1	?	-36	1µM*	i	3%	13%
Cc1c(C(=O)N2CC3CCC2C3)sc2ncnc(NCCc3c[nH]c4ccccc34)c12 (configuration not stated)	nt	nt	nt	?	?	-25%
CCCCN(C)C(=O)c1ccc2c(=O)n3nc(Nc4cc(C)ccc4C)sc3nc2c1	nt	-32	1%[46.1 µM]	?	-22%	-20%
CCOC(=O)c1c(SCCN2CCCC2)n(-c2ccccc2)c(=S)n(-c2ccccc2)c1=O	?	62	?	-10%	20µM*	-5%
Fc1ccc(NC(=S)Nc2ccc(Cl)cc2)cc1	-11%[46.1 µM]	-78*	7%[46.1 µM]	-2%	19%	-16%
CC(=O)n1cc(N(C(=O)CCl)c2ccc([N+](=O)[O-])cc2)c2ccccc21	?	?	?	-28%	10µM*	-21%
CC1CCCN(CCOCCSc2ccccc2)C1 (configuration not stated)	?	-40	?	-23%	-26%	-17%
Cn1c(SCc2ccccc2)nnc1-c1cnccn1	?	-61*	-2%	nt	60%	nt
CCOC(=O)/C(=C/C=C1\Sc2ccccc2N1CC)C(C)=O	?	nt	?	-18%	-14%	-25%
O=C(Nc1ccncc1)C1CCN(S(=O)(=O)c2cccc(C(F)(F)F)c2)CC1	nt	-29	nt	nt	-11%	nt
COc1cccc2sc(=NC(=O)CS(=O)(=O)c3ccc(F)cc3)n(C)c12	-4%	-19	-1%	-17%	?	-7%
CC(C)C(=O)NC(=S)/C=C1/N(C)c2ccccc2C1(C)C	-30%	?	-18%	i	-29%	29%
